Shown are actives, neighbours in structure and some others; about 2.3% of the full set was active somewhere.
H9c2 TAG inh = inhibitors of triacylglycerol accumulation. H9c2 cells, Nile Red lipid (TAG) fluorescence; cells loaded with 200 µM oleic acid. inhibition, % at 12.5 µM. actives 0.66% (n = 230,000). AID 651582;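 active means pattern-corrected inhibition of lipid staining of at least 50% with the nuclear-stain viability signal not falling by more than 50%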
beta cell repl = induces beta-cell replication in MIN6 cells; proliferation, % at 10 µM; MIN6 cells proliferation, ATPlite luminescence, 48 h; cells starved in 0.2% serum; 100% = growth in 10% serum; actives 0.29% (n = 330,000); AID 2380;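 active means compounds whose signal lies at least 3.5 SD above the mean of all wells on their plate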
FAS TE block = inhibitors of human fatty acid synthase thioesterase domain | recombinant FAS-TE, OMFH fluorogenic substrate, fluorescence endpoint | actives 0.67% (n = 360,000) | inhibition, % at 15 µM;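 active means compounds whose normalised, plate-corrected inhibition of enzyme fluorescence in the single-dose primary screen is 50% or more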
aDG glyco act = alpha-DG glycosylation activation; activation, % at 10 µM; Pro5-aDG cells, alpha-DG glycosylation AlphaScreen (IIH6); 0% Pro5, 100% B10-LARGE cell signal; actives 0.22% (n = 360,000);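 active means activation of at least 8% versus controls, or a plate z-score of at least 8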;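 further: Pro5 are CHO cells carrying HIG-tagged alpha-DG that lacks glycosylation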
m-calpain inh = inhibitors of pig calpain II; purified calpain II, fluorogenic peptide substrate, 30 min; inhibition, % at 16 µM; actives 0.37% (n = 220,000);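 active means inhibition above about 50%, limit read from the data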
Cardio protect = modulators protecting cardiomyocytes from myocardial damage; actives 0.63% (n = 360,000); AID 588492; protection from H2O2 cell death, % at 20 µM; H9c2 cardiomyocytes, H2O2 injury protection, ATPLite, 2 h;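 active means compounds giving at least 50% protection of heart cells from peroxide-induced death in the single-dose screen, raw or plate-pattern-corrected value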
TAG conf = confirmation of triacylglycerol accumulation inhibitors. shares compounds with H9c2 TAG inh. H9c2 lipid accumulation, Nile Red fluorescence; cells loaded with 200 µM oleic acid. inhibition, % at 12.5 µM. actives 71% (n = 990). AID 651629;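 active means mean inhibition across replicates of 40% or more; inactive means mean inhibition below 40%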
Of the large screens only hits and unclear results are named; the others gave an inactive call (follow-up assays come after a bar, where shown); ! = repeats disagree.

CCC(C(=O)NC(C)(C)C)n1c(-c2ccc(C)cc2)nc2ccccc21 (centres undefined)	none (no result: H9c2 TAG inh, beta cell repl, FAS TE block, m-calpain inh, Cardio protect)
CCOc1ccc(CCNC(=O)CN(C)S(=O)(=O)c2cccc3nsnc23)cc1OCC	H9c2 TAG inh 50.6 | TAG conf 43.7
N=C1CCCC1C(=S)SCCC(N)=O (centres undefined)	none (no result: beta cell repl, m-calpain inh)
Cc1ccn2c(C=O)c(-c3ccc(F)cc3)c(C=O)c2c1	none
CC[C@H](C)[C@H](NC(N)=O)C(=O)NCCc1ccc(OC)c(OC)c1	H9c2 TAG inh 94 | TAG conf inactive
FCCCOc1ccc(-c2nccc(-c3ccc(F)cc3)n2)cc1	none
CCOc1ccc(CN(C)C(=O)CCl)cc1	H9c2 TAG inh 58 | TAG conf 80
Cc1cccc(NC(=O)c2nc[nH]c2C(=O)NCCCCCCNC(=O)c2[nH]cnc2C(=O)Nc2cccc(C)c2)c1	H9c2 TAG inh 76, Cardio protect 95 (no result: m-calpain inh) | TAG conf inactive
C=CC[C@@H](Cc1ccc(F)cc1)C(=O)OC[C@@H]1CCCN1C(=O)[C@H](CC=C)CC(=O)N(CCO)Cc1ccccc1	none (no result: m-calpain inh)
Cc1ccc2c(c1)N(C(=O)CCC(=O)NCCCN1CCC(Cc3ccccc3)CC1)CCO2	H9c2 TAG inh 61 (no result: m-calpain inh) | TAG conf 60
CC(C)CC(C(=O)NC1CCCC1)N(Cc1cccs1)C(=O)c1snc(C(N)=O)c1N (centres undefined)	none
CNc1[nH]c(=O)[nH]c(=O)c1N=Nc1cc(Cl)ccc1Cl	none (no result: m-calpain inh)
O=C(CCl)Nc1cc2[nH]c(=O)[nH]c2cc1Br	H9c2 TAG inh 51 | TAG conf 69
CCCCC(CC)C(=O)Nc1cc(C(=O)NCc2ccc(C)cc2)ccc1N1CCC2(CC1)CC(c1ccccc1)=NO2 (centres undefined)	H9c2 TAG inh 56 (no result: m-calpain inh) | TAG conf 55
COc1ccccc1CNC(=O)c1ccc(NC2=NC3CS(=O)(=O)CC3S2)cc1 (centres undefined)	none (no result: H9c2 TAG inh, m-calpain inh)
CCN1CCN(Cc2ccc(NC(=O)c3cc(NC(=O)c4cc5cccc(OC)c5o4)cc(OC)c3)cc2C(F)(F)F)CC1	H9c2 TAG inh 59.8! | TAG conf 68.5
Cc1ccc(-c2nn(-c3ccccc3)cc2NC(=O)CCl)cc1	H9c2 TAG inh 51 | TAG conf 80
O=C1c2ccc(-c3ccc(F)cc3OCc3ccccc3)cc2S(=O)(=O)c2cccc(C(=O)N3CCN(c4ncc(Br)cn4)CC3)c21	none (no result: H9c2 TAG inh, m-calpain inh)
COc1cc(NC(=O)c2cc3cccc(OC)c3o2)cc(C(=O)Nc2cccc(C(F)(F)F)c2)c1	H9c2 TAG inh 54.6 | TAG conf 69.3
CC(C)Oc1ccc(CN2CCC2(C)C(=O)NCc2cccc3ccccc23)cc1 (centres undefined)	none (no result: beta cell repl, m-calpain inh)
CCCCCCSc1ccc([C@H]2N[C@@](CC(C)C)(C(=O)OC)[C@H]3C(=O)N(C)C(=O)[C@@H]23)cc1OC	H9c2 TAG inh 64 (no result: m-calpain inh) | TAG conf 55
COc1cc(NC(=O)c2cc([N+](=O)[O-])ccc2NC(=O)CN2CCN(c3ccccn3)CC2)cc(OC)c1	H9c2 TAG inh 60, Cardio protect 55 (no result: m-calpain inh) | TAG conf 79
COc1ccc(-c2cc(C(F)F)n3ncc(C(=O)Nc4cccc(S(=O)(=O)N5CCOCC5)c4)c3n2)cc1	H9c2 TAG inh 58 | TAG conf 50
O=C(N/N=C/c1ccc(Cl)cc1Cl)c1ccncc1	none (no result: H9c2 TAG inh, m-calpain inh)
O=C(Nc1ccc2ccccc2c1)c1cnccn1	none (no result: H9c2 TAG inh)
Nc1nonc1-n1nnc(C(=O)N/N=C/c2ccncc2)c1CSc1ccccc1	none (no result: H9c2 TAG inh, m-calpain inh)
Cc1ccc(CC2(OCCN(C)C)CCC(C(C)(C)C)CC2)cc1 (centres undefined)	H9c2 TAG inh 83.8 (no result: beta cell repl, m-calpain inh) | TAG conf 62.6
